rCAG RNA binder – binds r(CAG) RNA repeats; r(CAG) RNA repeat, TO-PRO-1 dye displacement fluorescence; inhibition, % at 3 µM; 370,000 tested, 1.3% active;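 active = inhibition above the plate cutoff, the mean of all test compounds on that plate plus 3 SD, cut at about 35% in these data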;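 note: 0% = DMSO alone and 100% = 100 µM mitoxantrone as full dye displacement; higher means more dye released from RNA so lower well fluorescence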
MsrA inhibitor – inhibits bovine methionine sulfoxide reductase A; purified bovine MsrA, absorbance read-out; inhibition, % at 15.5 µM; 360,000 tested, 0.75% active; AID 651718; in the data active = inhibition above about 4.5%;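 note: 0% = vehicle wells with enzyme and 100% = reference inhibitor wells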
bovine MsrA act – activators of bovine methionine sulfoxide reductase A. purified bovine MsrA, absorbance read-out. 360,000 tested, 0.3% active. activation, % at 10.6 µM. AID 602163; in the data active = activation above about 7.5%;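 note: 0% = vehicle and 100% = reference activator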
sPLA2-III inh – Blocks human group III sPLA2 activity; Q9NZ20; QFRET BODIPY PC-A2 liposome hydrolysis, fluorescence; inhibition, % at 12.2 µM; 370,000 tested, 0.56% active; AID 743126;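 active = inhibition above mean plus 3 SD of compounds lying within the high and low control bounds, cut at about 19% in these data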;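 note: 0% = median of test compound wells and 100% = no enzyme DMSO wells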
Target sequence (Q9NZ20 whole entry, looked up): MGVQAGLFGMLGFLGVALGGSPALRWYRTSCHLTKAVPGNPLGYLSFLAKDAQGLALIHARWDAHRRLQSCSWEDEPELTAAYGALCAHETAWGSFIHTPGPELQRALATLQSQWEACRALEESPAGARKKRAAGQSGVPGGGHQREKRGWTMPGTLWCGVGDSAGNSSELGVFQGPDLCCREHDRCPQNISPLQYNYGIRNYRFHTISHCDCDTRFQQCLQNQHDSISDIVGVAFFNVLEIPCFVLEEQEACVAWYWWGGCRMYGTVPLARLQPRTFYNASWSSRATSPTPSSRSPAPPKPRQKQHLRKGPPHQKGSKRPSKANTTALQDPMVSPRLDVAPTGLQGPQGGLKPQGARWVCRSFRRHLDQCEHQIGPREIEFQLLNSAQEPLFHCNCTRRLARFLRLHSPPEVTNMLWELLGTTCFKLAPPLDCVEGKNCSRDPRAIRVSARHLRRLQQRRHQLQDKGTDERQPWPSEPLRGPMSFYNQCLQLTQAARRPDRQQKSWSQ
sPLA2 confirm – human GIII-sPLA2 inhibition, confirmation; shares compounds with sPLA2-III inh; recombinant hGIII-sPLA2, BODIPY PC-A2 QFRET fluorescence; inhibition, % at 12.2 µM; 2,000 tested, 34% active; AID 743280;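 active = mean inhibition across triplicates above the hit cutoff set in the earlier primary screen, cut at about 19% in these data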;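 note: 0% = enzyme with DMSO and 100% = DMSO wells lacking enzyme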
535nm interf – optically interferes with 535nm fluorescence in sPLA2 counter-screen. 2,000 tested, 8.5% active. BODIPY FL product fluorescence interference, QFRET. shares compounds with sPLA2-III inh. AID 743282. inhibition, % at 12.2 µM;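 active = average inhibition above the solvent-only control mean plus 3 SD, cut at about 6% in these data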;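 note: 0% = DMSO with substrate plus product and 100% = DMSO with substrate alone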
535nm interf DR – counter-screen for HGIII-sPLA2 inhibitors: 535nm fluorescence interference, dose response; shares compounds with sPLA2-III inh; BODIPY FL product fluorescence interference, cell-free; IC50, µM; 240 tested, under 10 active; AID 743455;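 active = IC50 at or below 10 µM; inactive = IC50 above 10 µM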
Numbers without * were called inactive; · = no result given. Most compounds without a hit are left out; they make up all but 2.8% or so of the library.

SMILES | rCAG RNA binder | MsrA inhibitor | bovine MsrA act | sPLA2-III inh | sPLA2 confirm | 535nm interf | others
C=CCNC(=S)NNC(=O)c1ccc(C)c(Cl)c1 | 3 | 1 | -2 | 23* | 21* | 3
Nc1nc(CCl)nc(Nc2ccc3ccccc3c2)n1 | 4 | 1 | 2 | 14 | · | ·
O=C(CN1C(=O)c2ccccc2C1=O)Nc1cccc(O)c1 | 2 | -1 | -2 | 2 | · | ·
CCOc1ccc(-c2nnc(-c3ccncc3)o2)cc1 | 1 | 2 | -2 | 2 | · | ·
CC[C@H](C)[C@@H](CN[C@H](C)CNC)NCCC(c1ccccc1)c1ccccc1 | 1 | 0 | -2 | 26* | 4 | -27
Cc1ccc(C(=O)NC(=S)Nc2c(C)ccc3nsnc23)cc1 | -2 | 0 | -4 | 23* | 13 | -7
COc1cc(OC)cc(-c2nc(N)n[nH]2)c1 | -2 | 0 | -5 | -4 | · | ·
CN(C)c1ccc(NC(=O)Nc2nc(C(N)C3CCCCC3)cs2)cc1 (stereo not drawn) | 33 | -1 | -3 | 20* | 23* | -7
O=C(NNC(=S)Nc1ccccc1)c1cc(Br)ccc1Cl | 27 | -1 | -3 | 33* | 28* | 6.1*
CC(C)Nc1nc(NC(N)=S)nc(NC(C)C)n1 | -4 | -1 | -5 | 22* | 20* | -5
O=C(Cc1ccc(Br)cc1)N/N=C/c1ccc(-c2cccc(C(=O)O)c2)o1 | 31 | 4 | -7 | -17 | · | ·
CCOC(=O)[C@H]1[C@H]2COc3cc(OC)ccc3[C@@H]2N2C(=O)c3cc(OC)c(OC)cc3NC(=O)[C@@]12C | 9 | 0 | 0 | 22* | 8 | -15
Cc1cc(CC(=O)O)c2oc(-c3ccoc3)cc(=O)c2c1 | 12 | 1 | · | -3 | · | ·
O=C(NNc1ccc([N+](=O)[O-])cc1)C1CC1c1ccccc1 (stereo not drawn) | 4 | 1 | -3 | -1 | · | ·
CCn1c(N)c(C(N)=O)sc1=S | 2 | 2 | -3 | -1 | · | ·
COc1ccc(CCC(=O)NNC(=S)Nc2cccc(C(C)=O)c2)cc1 | 7 | 2 | -9 | 20* | 28* | 1 | 535nm interf DR=>122
CC(C)c1cc(C(=O)NCc2ccc(F)cc2)c(N)s1 | 8 | 1 | · | 21* | 24* | 2
Cc1ccc(Cn2c(=O)c3c(nc4n3CCCN4Cc3ccccc3)n(C)c2=O)cc1 | 0 | 1 | -4 | 73* | 7 | -17
COC(=O)c1[nH]c2ccccc2c1NC(=O)Oc1ccccc1 | -1 | 0 | -4 | -1 | · | ·
Cn1c(N)c(S(=O)(=O)NCc2ccccc2)c(=O)n(C)c1=O | -1 | 0 | -4 | -3 | · | ·
Cc1cc(OCC(=O)OCC(=O)NC2CCCC2)ccc1Cl | -1 | 0 | -3 | 1 | · | ·
CC(/C=C1\SC(=S)N(CCC(=O)Nc2ccc(O)cc2)C1=O)=C\c1ccccc1 | 19 | 2 | -5 | 19* | -3 | 4
CN(C)c1ccc(Nc2ccc([N+](=O)[O-])cn2)cc1 | 4 | 2 | -7 | 39* | 44* | 6.5*
COc1cc(C(=O)N/N=C/c2ccc3c(c2)c2ccccc2n3C)ccc1O | 25 | 2 | -4 | -8 | · | ·
Nc1nc2c(ncn2C2CCCC2)c(=O)[nH]1 | 2 | 0 | -2 | 11 | · | ·
SMILES | rCAG RNA binder | MsrA inhibitor | bovine MsrA act | sPLA2-III inh | sPLA2 confirm | 535nm interf | others
COc1cc(CN(C(=S)NCC(=O)NC2CCCC2)C2CCCC2)cc(OC)c1OC | -7 | 0 | -4 | 23* | 3 | -15
Cc1ccc(CN2CCN(C3CCC3)CC2CCO)cc1 (stereo not drawn) | -2 | 1 | -8 | 7 | · | ·
CCc1nnc(NC(=O)c2ccc(NS(=O)(=O)c3ccccc3)cc2)s1 | 21 | 3 | -5 | -29 | · | ·
CCCNC(=S)N1CCC(NC(=O)c2cccc(C)c2)CC1 | -2 | 1 | -11 | 20* | 13 | -8
O=C(Nc1cccs1)Nc1c(F)c(F)cc(F)c1F | 0 | 0 | -3 | 21* | -1 | -2
CC1(C)CC(=O)C(N=Nc2ccc(C(F)(F)F)cc2[N+](=O)[O-])=C(O)C1 | -4 | 1 | -3 | 20* | 10 | -4
COc1ccc(CCNC(=O)c2cnc3ccccn3c2=O)cc1 | 1 | 4 | 1 | 21* | -5 | -4
